Screening results (PubChem)
TROY NFkB inh: TROY signaling inhibition; Q293 LMP1-TROYcd NF-kB luciferase reporter, 4 h; inhibition, % at 10 µM; 360,000 tested, 0.98% active; AID 1347056;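 active = compounds whose plate-normalised and pattern-corrected inhibition of the luciferase reporter signal at the single screening dose is 50% or more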
KKLEB cytotox: CF airway cell cytotoxicity counter-screen | KKLEB CF airway cells viability, ATPlite luminescence, overnight; active compounds read low; cells stimulated with P. aeruginosa culture filtrate | AID 602141 | activity change (cytotoxicity), % at 5 µM | 360,000 tested, 0.36% active;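 active = corrected activity change at or below -50% at 5 µM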
Peg3 promoter: reduces Peg3 promoter-driven luciferase expression in HeLa; HeLa PEG-Prom luciferase reporter, luminescence, overnight; inhibition, % at 20 µM; 360,000 tested, 1.7% active;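 active = inhibition of at least 50% at 20 µM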
CF NFkB block: cystic fibrosis NF-kB activation inhibition; KKLEB NF-kB-GFP reporter, PAF-induced, GFP fluorescence overnight; inhibition, % at 5 µM; 360,000 tested, 0.86% active; AID 588850;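 active = at least 50% inhibition at 5 µM, scaled per plate between neutral and stimulator controls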;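 note: PAF is a Pseudomonas aeruginosa culture filtrate used as stimulus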
TWEAK-Fn14 inh: inhibitors of TWEAK-Fn14 interaction signaling. TWEAK-stimulated Fn14 reporter cells, luciferase luminescence, 8 h. inhibition, % at 10 µM. 360,000 tested, 2% active; in the data active = inhibition above about 50%
HIF-2a inh: HIF-2a inhibition; 360,000 tested, 0.72% active; 786-0 RCC cells HIF-2a reporter, luciferase luminescence, overnight; inhibition, % at 18.8 µM; AID 624352;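 active = inhibition of the luminescence signal of 40% or more relative to plate controls, in a single-dose primary screen at 18.75 µM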
A number is an active result; - = inactive; . = no result given. Shown are actives, neighbours in structure and some others; about 4% of the full set was active somewhere.

SMILES	TROY NFkB inh	KKLEB cytotox	Peg3 promoter	CF NFkB block	TWEAK-Fn14 inh	HIF-2a inh
CCOc1ccccc1NC(=O)CN1C(=O)COc2ccc(S(=O)(=O)N3CCOCC3)cc21	-	-	-	-	-	-
CN(C)c1ccc(C(=O)OCC(=O)NCCC2=CCCCC2)cc1	-	-	-	-	-	-
CSc1ncc(Cl)c(C(=O)Nc2cccc(C)c2)n1	-	-	-	-	-	-
Cc1nc2ccc(Cl)cn2c1[N+](=O)[O-]	-	-	-	-	-	-
CCCc1cc(=O)oc2cc(C)cc(OC(C)C(=O)NCCN3CCOCC3)c12 (centres undefined)	-	-	-	-	-	-
COc1ccc(CCNC(=O)c2nnn(-c3ccccc3OC)c2N)cc1OC	-	-	-	-	-	-
CCCCOc1ccc(/C=C/C(=O)OCC(=O)N2CC(=O)Nc3ccccc32)cc1OCC	-	-	-	-	68.1	-
CC(C)(C)c1ccc(OCCCCCCN2CCNCC2)cc1	-	-	64	-	-	-
COc1ccc(CCNS(=O)(=O)c2ccc(Cl)cc2)cc1OC	-	-	-	-	-	-
Cc1ccccc1Cn1cc(NC(=O)c2cc(-c3cccs3)on2)cn1	-	-54	-	-	-	-
O=C(Oc1c(Cl)cc(Cl)c2cccnc12)c1ccco1	57.8	-	55.6	-	86.0	-
COc1ccc(-c2ccc3c(c2)C2CC3CCN2S(=O)(=O)c2ccccc2C)cc1 (centres undefined)	-	-	-	-	-	-
O=C(Nc1ccon1)c1ccc2c(c1)OCO2	-	-	-	-	-	-
O=[N+]([O-])c1ccc(Sc2ncc3ccccn23)nc1	-	-	-	-	-	-
COc1ccccc1C(=O)Oc1cc(N)n(S(=O)(=O)c2ccccc2)n1	-	-	-	-	-	-
Cn1c(=O)c2c(SCC(N)=O)nc(CC(C)(C)C)nc2n(C)c1=O	-	-	-	-	-	-
O=c1[nH]c(=O)n(-c2ccc(F)cc2)c2c1C(C(F)(F)F)(C(F)(F)F)N=C(c1ccc(F)cc1)N2	-	-	-	-	64.6	-
O=C1C=C(O)c2c(O)cc(O)c(O)c2C1=O	-	-	-	-	70	-
CC1CCCC=CC2CC(OC(=O)CN(C)C)CC2C(O)C=CC(=O)O1 (centres undefined)	-	-	55	71	-	-
CC(OC(=O)c1cccc(S(=O)(=O)N2CCCC2)c1)C(=O)c1ccccc1 (centres undefined)	-	-	-	-	-	-
CCc1nc2ccc(C(=O)NC3CCN(Cc4ccccc4)CC3)cn2c1N(CC)Cc1cccc(Br)c1	-	-	94	-	-	-
CCCC[C@@H](CNC)NC[C@H](NCCCCC1CCCCC1)C(C)C	-	-	103.6	-	-	-
Cc1c(C(=O)Nc2ccc(F)c(F)c2)oc2ccc(S(=O)(=O)N3CCCCC3)cc12	-	-	64.5	-	81.2	-
Cc1cc(C)n2c(Nc3ccc4c(c3)OCCO4)c(-c3cc4ccccc4o3)nc2n1	85.5	.	.	.	96.7	-
COc1ccc(C(=O)N2CCN(c3ccc([N+](=O)[O-])c(NCCc4ccc(OC)c(OC)c4)c3)CC2)cc1	62.6	-	-	-	92.2	-
SMILES	TROY NFkB inh	KKLEB cytotox	Peg3 promoter	CF NFkB block	TWEAK-Fn14 inh	HIF-2a inh
Cc1cc(C(F)(F)F)nn1CC(=O)Nc1cccnc1	.	-	-	-	66	-
Cc1ccc(C)c(Cn2c3ccccc3c3cnn(CC(=O)NCCCN4CCCCC4)c(=O)c32)c1	-	-	86	-	-	-
O=C1CCC(=O)N1CN(C(=O)c1ccco1)c1ccc(Cl)c(Cl)c1	-	-	-	-	-	-
COc1cc(C2Nc3ccccc3C(=O)N2c2ccc(Cl)cc2)c(Cl)cc1OCC(=O)O (centres undefined)	-	-	-	-	-	-
COc1ccc(NS(=O)(=O)c2ccc(C)c(C(=O)NC3CCN(Cc4ccccc4)CC3)c2)cc1	-	-	-	-	-	-
COc1cccc(NC(=O)C(=O)N/N=C/c2ccc3c(c2)OCO3)c1	-	-	-	-	-	-
CCc1ccc(-n2cccc2/C=C2/C(=N)N3C(=NC2=O)SN=C3S(C)(=O)=O)cc1	59	-	-	-	-	-
Cc1cc(C(=O)N/N=C/c2c(C)nn(-c3ccccc3)c2Cl)n[nH]1	-	-	-	-	-	-
Nc1ncc(Br)cc1S(=O)(=O)Nc1cc(C(F)(F)F)cc(C(F)(F)F)c1	56	-	-	-	-	-
CCOc1cc(Br)cc(/C=N/NC(=O)c2cccnc2)c1O	-	-	62.0	-	-	-
CCNC(=O)C1(C)CCCN1C(=O)c1cnc2ccccc2n1 (centres undefined)	-	-	-	-	-	-
COc1cc(C(=O)Nc2nc(-c3cc(C)ccc3C)c(C)s2)ccc1OCC(=O)Nc1ccc(F)cc1	-	-	-	-	-	-
CCCCCc1cc(=O)oc2c(C(CCN3CCCC3)c3ccc(N(C)C)cc3)c(OC)cc(OC)c12 (centres undefined)	-	-	97	-	-	-
Cc1ccccc1N(CC(=O)NCc1ccco1)C(=O)CCC(=O)Nc1nccs1	-	-	-	-	81.5	-
Cc1sc(NC(=O)CN(Cc2ccc(F)cc2)C(=O)C(C)C)c(C(N)=O)c1C	-	-	-	-	-	-
COc1ccc(Nc2nc(N)c(C(=O)c3ccc(OC)cc3)s2)cc1	-	-	-	53	-	-
COc1ccc(OC)c(NC(=O)COC(=O)COc2c(Cl)cc(Cl)c3ccc(C)nc23)c1	-	-	-	-	-	-
Cc1ccc2c(n1)sc1c(-c3ccc(Br)cc3)c(C#N)c(N)nc12	-	-	55.9	-	-	-
Cc1ccc2nc3c(cc(C(=O)NCC4CCCO4)c(=N)n3C3CCCC3)c(=O)n2c1 (centres undefined)	-	-	-	-	-	-
C[C@@H]1CN([C@@H](C)CO)C(=O)CCCn2nncc2CO[C@H]1CN(C)S(=O)(=O)c1ccc(F)cc1	-	-	-	-	-	-
O=C1C(Cl)=C(NCc2cccnc2)C(=O)c2ccccc21	-	-	-	-	-	-
O=C1NC[C@H](CCCCN2C[C@H](Cc3ccccc3)N(CCC3CCCCC3)C(=O)C2=O)N(CCC2CCCCC2)C1=O	77	.	.	.	-	-
Cc1cc(=O)oc2cc(OC(=O)c3nn(C(C)C)c(=O)c4ccccc34)ccc12	-	-	-	-	-	-
O=[N+]([O-])c1ccccc1OCCOCCOc1cccc2cccnc12	87	-	-	-	75	-
COc1ccccc1NC(=O)CCC(=O)OCc1ccc([N+](=O)[O-])cc1	-	-	-	-	-	-
O=C(N/N=C/c1cn(-c2ccccc2)nc1-c1cc2ccccc2o1)c1ccncc1	-	-	-	-	69.6	-
